Bioassay records (PubChem)
SARS PLP yeast: qHTS of Yeast-based Assay for SARS-CoV PLP; S. cerevisiae expressing SARS-CoV PLpro, growth rescue; Potency, µM (doses to about 32.9 µM), usual class: activators; hit rate 0.19% among 330,000; AID 485353, 2010; calls by dose curve; also: nearly all actives have a fitted effect of over 55% in size
Pf growth 48h: Primary qHTS for delayed death inhibitors of the malarial parasite plastid, 48 hour incubation; P. falciparum luciferase growth in erythrocytes, 48 h; Potency, µM (titrated, usually from 28.7 µM), hits mostly inhibitors; hit rate 5.9% among 310,000
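Firefly luciferase activity from engineered P. falciparum reports growth; inhibitors lower the luminescent signal. Cultures contained 2% hematocrit erythrocytes at 0.1% final parasitemia.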
HCV inhibitor: qHTS Assay for Inhibitors of Hepatitis C Virus (HCV). Huh7.5.1 HCVcc-Cre infection, luciferase reporter, 44 h. Potency, µM (titrated, usually from 41.8 µM), usual class: inhibitors. hit rate 3.4% among 340,000. AID 651820, 2012
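HCVcc-Cre virus at an moi near 0.5 was added right after compound to cells cultured 4 h from seeding (1,000 cells/well). Luciferase activity was determined 44 h later, 15 min after substrate addition at RT.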
Sm TGR block: qHTS Assay for the Inhibitors of Schistosoma Mansoni Peroxiredoxins; Schistosoma mansoni thioredoxin glutathione reductase (TGR), Q962Y6; purified TGR, DTNB reduction, TNB absorbance 405 nm; Potency, µM (top dose mostly 114 µM), actives largely listed as inhibitors; hit rate 3% among 360,000; AID 485364, 2010; also: nearly all actives have a fitted effect of over 60% in size
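TGR 20 nM + NADPH 100 uM (dispensed conc.), cpd preinc 15 min RT; start with NADPH (500 uM addition) then DTNB (15 mM addition). Kinetic TNB absorbance, 405 nm filter. Four-parameter Hill fit across titration.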
Pf growth 96h: Primary qHTS for delayed death inhibitors of the malarial parasite plastid, 96 hour incubation. P. falciparum luciferase reporter growth, 96 h. Potency, µM (doses to about 28.7 µM), usual class: inhibitors. hit rate 6.9% among 320,000
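Cell-based qHTS: luciferase-tagged P. falciparum in erythrocytes (2% hematocrit, 0.05% parasitemia final) incubated with compounds for 96 hours, 37 C, 5% CO2; luciferase detection reagent then added and luminescence measured.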
HCMV inh: qHTS Assay for inhibitors of the human cytomegalovirus (HCMV); HFF cells, HCMV-luciferase reporter, 72 h; active compounds read low; hit rate 4.5% among 410,000; activity change, negative = inhibition, % at 57.5 µM; in the data active = activity change below about -60%; inconclusive = no clear call, values can overlap the other calls; inactive = above about -39%
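Steps: HFFs plated, 16 h 37C; compounds added; HCMV-luciferase added to MOI 1 PFU/cell; 72 h 37C; OneGlo reagent, 5 min room temperature; luminescence read, normalized to controls.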
Hits are given with their value; i = inactive; ? = inconclusive; nt = no result given; [ ] = another dose, or the depositor's remark. In the library only some 15% were active in any assay of this set; here they are far more common. Unless noted, calls follow the shape of the dose curve; as a rule, active = well fitted curve in the direction sought with a large enough effect; inconclusive = small, poorly fitted or top-dose-only effect, or another doubt; inactive = no such curve, though single readings can be large; an effect the other way counts as inactive or inconclusive.

SMILES	SARS PLP yeast	Pf growth 48h	HCV inhibitor	Sm TGR block	Pf growth 96h	HCMV inh
COCCn1c(SCC#N)nnc1-c1ccc([N+](=O)[O-])cc1	i	i	i	i	?	i
COC(=O)Cc1ccc(NC(=O)c2ccc(NC(=O)c3ccco3)cc2)cc1	i	i	?	i	?	-83
CC1=C(C#N)C(NC(=O)c2ccccc2)(C(F)(F)F)C(=O)N1 (centres undefined)	nt	nt	nt	i	nt	i
Cc1cc(/C=C2\SC(=S)N(C)C2=O)c(C)n1-c1ccc(O)cc1	i	i	11.2µM	?	i	-96.9
O=C(O)c1ccc(N2C(=O)CC(N3CCN(c4cccc(Cl)c4)CC3)C2=O)cc1 (centres undefined)	i	i	i	50.1µM	?	i
CCCN(CCC)CCCNC(=O)c1cc2c(-c3ccc(Cl)cc3)nn(C)c2s1	nt	nt	nt	i	nt	-89
Cc1c(Cl)cccc1NC(=S)N1CCN(C(=O)C2CCCO2)CC1 (centres undefined)	i	i	i	i	i	?
CC1=C(C(=O)N(C)C)CC(CC(=O)NCc2cccc3ccccc23)C(=O)N1CCCN1CCCC1=O (centres undefined)	nt	nt	nt	nt	nt	i
COc1ccc2cc(C(=O)CS(=O)(=O)c3ccccc3)c(=O)oc2c1	i	i	i	i	12µM	i
COc1ccc(-n2c(-c3ccc(Br)cc3)c[n+]3c2CCC3)cc1	i	6.6µM	i	i	?	-92
c1ccc(-c2csc3ncnc(N4CCc5ccccc5C4)c23)cc1	i	12µM	?	i	12µM	i
CCC(=NCc1ccccc1)C1=C(O)C(C(=O)OC)C(C)(C)CC1=O (centres undefined)	i	i	i	i	12µM	i
CC(C)(C)NC(=O)CSc1nc2[nH]ncc2c(=O)[nH]1	i	i	i	i	i	i
Cc1cccn2c(=O)c(C=O)c(N3CCN(c4ccc(F)cc4)CC3)nc12	i	i	i	i	i[5.75 µM]	i
CC/C(=N/NC(=O)c1ccc2c(c1)OCO2)c1ccccc1O	nt	nt	3.16µM	nt	nt	-97.9
Cc1ccc(/C=C/C(=O)Nc2ccc(S(N)(=O)=O)cc2)o1	i	i	?	7.94µM	i	i
COc1ccccc1CNC(=O)CCCN1C(=O)CSc2c1c(C)nn2-c1ccccc1	nt	nt	nt	i	nt	i
COc1cccc(CN(C)C(=O)C2CCN(S(=O)(=O)c3ccc(C)cc3)CC2)c1OC	i	13µM	i	i	12µM	i
C=CCC(O)c1nc(C(=O)Nc2ccc(F)cc2)cs1 (centres undefined)	nt	nt	nt	nt	nt	i
CCCCCCCCN1C(=O)[C@H](CC(=O)NCc2cccs2)C[C@@]2(C(=O)OC)CC(C)(C)CC=C12	nt	nt	nt	nt	nt	i
COc1ccc(N(C(=O)c2ccccc2OC)C2C=CS(=O)(=O)C2)c(OC)c1 (centres undefined)	i	i	i	i	i	i
O=C(NC1CC1)c1cccc(Nc2ccc(-c3ccc4c(c3)OCCO4)nn2)c1	i	?	10µM	i	i[5.75 µM]	i
COc1cccc(C(=O)NCc2ccco2)c1	i	i	i	i	10.4µM	i
CN1C(=O)/C(=C/c2ccc(Cl)s2)C(=O)NC1=S	i	i	?	7.9µM	i	i
CC(C)(C)NCC(O)CON=C1c2ccccc2-c2ccccc21 (centres undefined)	i	?	25.1µM	i	?	i
SMILES	SARS PLP yeast	Pf growth 48h	HCV inhibitor	Sm TGR block	Pf growth 96h	HCMV inh
Cc1onc(-c2ccccc2)c1C(=O)OCC(=O)Nc1ccccc1	i	?	i	i	i	i
O=C(CCCN1C(=O)c2ccccc2C1=O)Oc1ccc(F)cc1	i	i	i	i	i	i
C=CCOC(=O)C1=C[C@H](c2cn(C(C)=O)c3ccccc23)[C@@H](CCCO)[C@H](OCC)O1	i	?	i	i	12µM	i
COc1ccc(C(=O)NCCCN(C)CCCNC(=O)c2ccc(OC)cc2)cc1	i	i	i	i	?	i
O=C(C(=O)N1CCc2ccccc2C1)c1cn(CC(=O)N2CCCC2)c2ccccc12	i	i	i	i	i	?
CCCNC(=O)N1[C@@H]2Cn3c(cccc3=O)[C@H]1[C@@H](C(=O)OC)[C@@H]2CO	nt	nt	nt	nt	nt	i
CC(C)C(=O)NC(c1cccc([N+](=O)[O-])c1)c1c(O)ccc2ccccc12 (centres undefined)	i	4.7µM	i	nt	i	i
CN(/N=C/c1ccc2c(c1)OCO2)c1nc(N2CCOCC2)nc(N2CCOCC2)n1	i	i	?	i	i	i
O=C(c1cccnc1)C1Cc2ccccc2C1=O (centres undefined)	i	?	i	i	7.4µM	i
CC(C)(C)NC(=O)c1cccc(NC(=O)c2ccco2)c1	i	i	i	i	i	i
O=C(NCc1ccccc1F)C1CCCN(C(=O)Nc2ccccc2)C1 (centres undefined)	i	i	i	i	i	i
CC(=O)N1CCCC(C)(C(=O)Nc2cccc(OC(C)C)c2)C1 (centres undefined)	nt	nt	nt	nt	nt	i
CC1=C(C(=O)N2CCCCCC2)CC(CC(=O)NC2CC2)C(=O)N1Cc1ccccc1 (centres undefined)	nt	nt	nt	nt	nt	i
Cc1ccc(N2C(=O)C3ON(c4ccccc4)C(c4ccncc4)C3C2=O)cc1 (centres undefined)	i	i	i	15.8µM	nt	i
Cc1cc(C)cc(NC(=O)c2ccc(CNc3c(N4CCCC4)c(=O)c3=O)cc2)c1	i	?	i	i	0.522µM	i
COc1ccccc1N(C)S(=O)(=O)c1ccc(Cl)c(C(=O)NCc2cccnc2)c1	i	?	i	i	i	i
Cc1cc2nn(-c3ccc(F)cc3)nc2cc1NC(=O)c1cccc([N+](=O)[O-])c1C	nt	nt	nt	i	nt	i
COc1ccc(/C=C2\C(=O)NC(=S)N(C)C2=O)cc1C	i	i	i	7.1µM	i	i
O=C1c2ccccc2C(=O)c2c(NCCCN(CCO)CCO)cccc21	i	?	14.1µM	i	i	-102.8
Cc1cccc(OCCCSc2nc3ccccc3[nH]2)c1	i	i	i	i	i	i
COc1ccc(CNC(=O)O[C@H]2C[C@@H]3C(=O)N(c4ccccc4)C(=O)[C@@H]3[C@@H]3CN(S(=O)(=O)c4ccc(C)cc4)C[C@]23O)cc1OC	nt	nt	nt	nt	nt	i
COc1cc(C(=O)NCCOc2cc(C)ccc2C(C)C)cc(OC)c1OC	i	i[0.00184 µM]	2.8µM	i	i	-67
COc1cccc(CN2CC(C(=O)NCCCn3cccn3)CCC2=O)c1 (centres undefined)	i	i	i	i	i	i
COc1ccc(F)c(CN2CCC(CO)(Cc3cccc(C(F)(F)F)c3)CC2)c1	i	?	i	i	i	i
CC1CCCC/C1=N/Nc1ccc([N+](=O)[O-])cc1[N+](=O)[O-] (centres undefined)	i	nt	i	i	i	i
Cn1c2c(c(=O)[nH]c1=O)C(c1cccc(O)c1)C1=C(N2)c2ccccc2C1=O (centres undefined)	i	?	?	i	i	-99.7
Cc1cccc(OCCC(=O)Nc2ccc(Cl)cc2F)c1	?	i	i	i	i	i
Cc1ccc(NC(=O)CSc2nc3c(oc4ccccc43)c(=O)n2Cc2ccco2)cc1	nt	nt	nt	i	nt	i
